Source: PubChem BioAssay (National Center for Advancing Translational Sciences (NCATS))
An excerpt weighted towards active compounds, which were near 14% of everything screened.
Sm TGR block: S. mansoni TGR enzyme inhibition. Q962Y6. purified TGR, DTNB reduction, TNB absorbance 405 nm. Potency, µM (highest dose often 114 µM), most hits filed as inhibitors. 3% of 360,000 active. AID 485364; further: nearly all actives have a fitted effect of over 60% in size
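Kinetic colorimetric format: TGR-catalysed, NADPH-driven DTNB reduction monitored via TNB absorbance. Enzyme dispensed at 20 nM; compound exposure 15 min at room temperature before reaction start.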
HCMV inh: blocks human cytomegalovirus replication. HFF cells, HCMV-luciferase reporter, 72 h; active compounds read low. activity change, negative = inhibition, % at 57.5 µM. 4.5% of 410,000 active; in the data active means activity change below about -60%; inconclusive means no clear call, values can overlap the other calls; inactive means above about -39%
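Two-dose cell screen: HFF monolayers treated with compounds and infected with luciferase-expressing HCMV at 1 PFU/cell, 72 h at 37C, then lysed for luciferase measurement.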
Pf growth 96h: P. falciparum growth inhibition at 96 hour, primary screen for plastid delayed-death inhibitors; 6.9% of 320,000 active; P. falciparum luciferase reporter growth, 96 h; AID 504834; Potency, µM (top dose mostly 28.7 µM), usual class: inhibitors
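Luminescence readout: decreased luciferase signal marks inhibited growth of reporter-expressing P. falciparum in infected red cells (2% hematocrit, 0.05% parasitemia final), exposed to compound two generations (96 h, 37 C, 5% CO2).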
Pf growth 48h: P. falciparum growth inhibition at 48 hours (one generation); P. falciparum luciferase growth in erythrocytes, 48 h; Potency, µM (doses to about 28.7 µM), usual class: inhibitors; 5.9% of 310,000 active; AID 504832
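Luciferase-expressing P. falciparum in infected erythrocytes (2% hematocrit, 0.1% parasitemia final) in RPMI 1640/0.5% Albumax were exposed to compound for 48 hours at 37 C, 5% CO2; growth read as luminescence.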
FBPA Giardia inh: blocks Giardia fructose-bisphosphate aldolase activity; A8B2U2; purified Giardia FBPA; Potency, µM (top dose mostly 59.6 µM), actives largely listed as inhibitors; 0.71% of 290,000 active; further: nearly all actives have a fitted effect of over 55% in size
Target sequence (A8B2U2 whole entry, looked up): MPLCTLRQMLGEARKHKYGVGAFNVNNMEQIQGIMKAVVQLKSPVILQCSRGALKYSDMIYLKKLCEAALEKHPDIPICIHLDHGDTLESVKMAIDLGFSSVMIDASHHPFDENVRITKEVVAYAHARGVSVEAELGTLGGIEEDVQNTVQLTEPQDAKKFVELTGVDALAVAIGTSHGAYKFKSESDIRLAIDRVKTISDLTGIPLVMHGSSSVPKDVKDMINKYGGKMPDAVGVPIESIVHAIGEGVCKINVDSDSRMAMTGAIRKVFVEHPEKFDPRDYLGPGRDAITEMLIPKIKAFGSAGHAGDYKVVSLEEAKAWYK
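Giardia FBPA (40 nM reagent) was preincubated 10 min at RT with compound (up to 57.5 uM final), then substrate plus GAPDH/TPI/NAD/arsenate coupling system with diaphorase/resazurin was added; resorufin fluorescence (525/598 nm) was read after 20 min.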
Numbers stand for hits; - = inactive; ? = inconclusive; . = no result given; [ ] = dose if it differs, or a comment. Unless noted, the call rests on the fitted dose curve; in most records, active means well fitted curve in the direction sought with a large enough effect; inconclusive means small, poorly fitted or top-dose-only effect, or another doubt; inactive means no such curve, though single readings can be large; an effect the other way counts as inactive or inconclusive.

SMILES	Sm TGR block	HCMV inh	Pf growth 96h	Pf growth 48h	FBPA Giardia inh
Cc1ccc(-c2cc(C(F)F)n3ncc(C(=O)N4CCCc5ccccc54)c3n2)cc1	-	-	-	?	-
COc1ccc(Cl)cc1NC(=O)C/C(C)=N/NC(=O)c1ccccc1Cl	-	-	13µM	-	-
CC1CCCC2(C1)NC(=S)c1c(sc3c1CCCC3)N2 (centres undefined)	-	-	5.2µM	.	-
COc1ccccc1-c1cncnc1NCc1ccccc1	.	.	.	.	-
CCc1ccc(NC(=O)c2cnn(-c3ccccc3)c2-n2cccc2)cc1	-	-	.	.	.
COc1ccc(C(=O)C2CCCN(C(=O)CCC3=NNC(=O)CC3)C2)c(C)c1 (centres undefined)	-	-	10µM	-	-
CCCNCc1cc(Br)ccc1OCC(=O)NCCc1ccccc1	-	-	12µM	13µM	-
Cc1ccccc1CCNC(=O)c1ccc2c(c1)nc1n2CCCCC1	-	-78	.	.	.
Cc1ccc(CN2C(=O)CN=C(c3ccccc3)c3ccccc32)cc1	-	-74	-	?	-
CCOC(=O)c1ccccc1NC(=O)CN1C(=O)CC(c2ccco2)Sc2ccccc21 (centres undefined)	-	-	.	.	.
Cc1cc(C)c(NC(=O)C2CCN(S(C)(=O)=O)CC2)c(C)c1	.	-	.	.	.
COC(=O)C1=C(C(=O)OC)[C@@H]2N(C)c3ccccc3[C@@]23C[C@@H](CO)N(C(=O)c2ccco2)C3=N1	.	.	.	.	-[12.9 µM]
Nc1nc(-c2cc(O)ccc2[N+](=O)[O-])cc(-c2ccccc2)c1[N+](=O)[O-]	?	-69	-	-	-
COC(=O)N/N=C/c1cc(N=Nc2ccccc2Cl)ccc1O	-	-	7.4µM	?	-
O=C1/C(=C\c2ccccc2)CCc2c1[nH]c1ccccc21	-	-	-	-	-
C#CCOCCOCCOCCNc1nc(N2CCN(C(=O)CCCCCCCCCCNC(=O)[C@H](CCCCN)n3cc(CCO)nn3)CC2)nc(N2CCN(C(=O)CCCCCCCCCCNC(=O)[C@H](CCCN=C(N)N)n3cc(C[C@@H](C)CC)nn3)CC2)n1	-	.	4.7µM	12µM	.
CCNC(=S)N1N=C2c3ccccc3CCC2C1c1ccc(F)cc1 (centres undefined)	-	-	2.62µM	7.38µM	-
CCOc1ccc(NC(=O)C(=O)NCC(c2cccnc2)N2CCc3ccccc32)cc1 (centres undefined)	-	-66	.	.	.
O=c1[nH]ncc2c3ccccc3n(Cc3cccc(Cl)c3)c12	-	-	-	?	-
COc1ccc(/C=C/c2nc3ccccc3n2C)cc1	?	-85	-	-	?
CCCCN(C)CCCNC(=O)Cn1ncc2c3ccccc3n(Cc3ccccc3)c2c1=O	-	-	.	.	.
COc1ccc(N2C(=O)C(Cl)=C(Nc3ccccc3O)C2=O)cc1	40µM	-	.	-	-
CCC(=O)NCc1cc(-c2nn(C)c(=O)c3ccccc23)ccc1C	-	-	.	-	-
COc1ccc(S(=O)(=O)NCCc2ccco2)cc1OC	-	-	-	-	-
CC(C)OC(=O)Cc1ccccc1	-	-	-	-	.
SMILES	Sm TGR block	HCMV inh	Pf growth 96h	Pf growth 48h	FBPA Giardia inh
COc1ccc(NC(=O)C2CCCN(C(=O)Nc3ccc(F)cc3)C2)cc1OC (centres undefined)	-	-	-	-	-
O=C(N[C@@H](Cc1cccnc1)C(=O)N1CCC[C@H]1C(=O)NCCc1ccccc1Cl)c1cccs1	.	-	.	.	.
COc1ccc(OC)c(-c2cc(C(=O)Nc3cccc(Cl)c3C)no2)c1	-	-	.	.	.
CSc1ccccc1C(=O)C1CCCN(Cc2ccncc2)C1 (centres undefined)	-	-	1.2µM	?	-
O=C(Nc1nc2c(F)cc(F)cc2s1)c1ccccn1	-	-99	?	-	-
COC(=O)Cn1cc(C(=O)OC)cc(Br)c1=O	-	-	-	-	-
COc1ccc(/C=N\n2nnc3ccccc32)cc1	-	-	0.41µM	-	-
CCOC(=O)C1CCN(C(=O)CSc2n[nH]c(-c3ccc(F)cc3)n2)CC1	-	-	.	.	.
COc1ccccc1NC(=S)N(CCc1ccc(OC)c(OC)c1)Cc1ccccn1	-	-	-	?	-
